Results from PubChem BioAssay (NCATS).
Where “and” joins values, the source holds several entries; their conditions need not be identical. Identical values can stand only once. Records with an inconclusive call do not appear. Calls of active or inactive are those of the source. Unless noted, calls come from the whole dose curve; as a rule, active = well fitted cell-killing curve with a large enough effect; inconclusive = small, poorly fitted or top-dose-only effect; inactive = flat fitted curve, though single readings scatter.

What was measured:
[1] = Cell Viability - LYMP2-025 (AID 976);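 note: series mostly up to about 92 µM; plate controls were DMSO only for no effect and tetraoctylammonium bromide control for full effect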
Summary of the method: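 Cytotoxicity read as loss of intracellular ATP (luciferase luminescence) after 24 h compound treatment at 37 C. Uses LYMP2-025 lymphoblastoid cells in 1536-well format; Hill-equation modelling gives AC50; tetraoctylammonium bromide as positive control.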

[2] = Cell Viability - LYMP2-002 (AID 977);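 note: series mostly up to about 92 µM; plate controls were DMSO only for no effect and 92 µM tetraoctylammonium bromide for full effect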
Summary of the method: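 In this qHTS viability screen, 2500 human lymphoblastoid cells per well receive compound for 24 hr at 37 C, and luciferase-based ATP luminescence gives the viability signal. Tetraoctylammonium bromide serves as positive control.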

[3] = Cell Viability - LYMP2-006 (AID 978); note: series mostly up to about 92 µM; % is set by controls: 0 for no effect and ±100 for the full control effect; nearly all actives have a fitted effect of over 60% in size
Summary of the method: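 Human lymphoblastoid cells, 2500 per well, were preincubated 5 hr at 37 C, then exposed to compounds for 24 hr at 37 C in complete medium. Viability was read as intracellular ATP by CellTiter-Glo luminescence; AC50 from Hill-equation fits of qHTS concentration-response data.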

[4] = Cell Viability - LYMP2-007 (AID 979);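 note: cells exposed to compound for 24 h before reading; 0% = DMSO only and the negative end = 92 µM tetraoctylammonium bromide; nearly all actives have a fitted effect of over 60% in size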
Summary of the method: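 AC50 values come from Hill-equation fits of luminescent intracellular ATP (CellTiter-Glo, 30 min, room temperature) following 24 h compound exposure at 37 C. Cells: LYMP2-007 lymphoblastoid line, 2500 per well, in complete culture medium.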

[5] = Cell Viability - LYMP2-008 (AID 980); note: % is set by controls: 0 for no effect and ±100 for the full control effect; nearly all actives have a fitted effect of over 60% in size
Summary of the method: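 Cytotoxicity determined from ATP-dependent luciferase luminescence (CellTiter-Glo) following 24 h compound exposure of human lymphoblastoid LYMP2-008 cells at 37 C. Concentration-response data fitted to the Hill equation to give AC50.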

[6] = Cell Viability - LYMP2-010 (AID 981); note: % is set by controls: 0 for no effect and ±100 for the full control effect; nearly all actives have a fitted effect of over 55% in size
Summary of the method: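 CellTiter-Glo ATP luminescence measured cytotoxicity after 24 h compound exposure at 37 C. LYMP2-010 cells were seeded at 2500/well, with tetraoctylammonium bromide as control; concentration-response curves gave AC50 values by the Hill equation.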

[7] = Cell Viability - LYMP2-012 (AID 982);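 note: cellular ATP by luciferase luminescence where a drop means cytotoxicity; cells exposed to compound for one day before reading; 0% = DMSO only and full loss = 92 µM tetraoctylammonium bromide; nearly all actives have a fitted effect of over 55% in size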
[8] = Cell Viability - LYMP2-014 (AID 983);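 note: series mostly up to about 92 µM; plate controls were DMSO only for no effect and 92 µM tetraoctylammonium bromide for full effect; nearly all actives have a fitted effect of over 50% in size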
Summary of the method: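 Intracellular ATP loss, read by luciferase luminescence, measures acute cytotoxicity after 24 h compound exposure of lymphoblastoid LYMP2-014 cells (2500/well, 37 C). Concentration-response data fitted to the Hill equation for AC50.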

[9] = Cell Viability - LYMP2-016 (AID 984); note: % is set by controls: 0 for no effect and ±100 for the full control effect; nearly all actives have a fitted effect of over 55% in size
Summary of the method: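 Human lymphoblastoid cells (LYMP2-016), 2500/well in complete medium, preincubated 5 hr at 37 C, then compound-treated 24 hr at 37 C. Intracellular ATP read by CellTiter-Glo luminescence after 30 min at room temperature; AC50 from Hill-equation concentration-response fits.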

[10] = Cell Viability - LYMP2-020 (AID 986);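 note: series mostly up to about 92 µM; plate controls were DMSO only for no effect and tetraoctylammonium bromide at 92 µM for full effect; nearly all actives have a fitted effect of over 55% in size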
Summary of the method: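 Cytotoxicity in qHTS format: luminescent ATP readout from CellTiter-Glo after 24 h compound exposure at 37 C in complete medium. LYMP2-020 lymphoblastoid cells were seeded at 2500/well; concentration-response data fitted to the Hill equation for AC50.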

[11] = Cell Viability - LYMP2-022 (AID 987)
Summary of the method: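 Cytotoxicity read as decreased cellular ATP (CellTiter-Glo luminescence, 30 min room temperature) after 24 hours compound exposure of 2500 lymphoblastoid LYMP2-022 cells/well at 37 C. Concentration-response data fitted with standard Hill equation for AC50.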

[12] = Cell Viability - LYMP2-024 (AID 988);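 note: plate controls were DMSO only for no effect and 92 µM tetraoctylammonium bromide for full effect; nearly all actives have a fitted effect of over 60% in size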
Summary of the method: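 Cytotoxicity was taken as a decrease in ATP (CellTiter-Glo luminescence) after 24 hr compound exposure at 37 C of LYMP2-024 lymphoblastoid cells, 2500 cells/well. Concentration-response data were fitted to the Hill equation to give AC50.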

[13] = Cell Viability - LYMP2-026 (AID 989); note: % is set by controls: 0 for no effect and ±100 for the full control effect; nearly all actives have a fitted effect of over 50% in size
Summary of the method: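 Cytotoxicity read as ATP-dependent luminescence (CellTiter-Glo, 30 min room temperature) after 24 h compound treatment at 37 C. LYMP2-026 lymphoblastoid line seeded at 2500 cells/well; AC50 derived by standard Hill equation.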

[14] = Cell Viability - LYMP1-002 - Assay at 24 hr (AID 993); note: % is set by controls: 0 for no effect and ±100 for the full control effect
Summary of the method: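 qHTS cytotoxicity at 24 h: CellTiter-Glo ATP luminescence in lymphoblastoid line LYMP1-002 incubated with compound at 37 °C. Concentration-response modeled with the Hill equation for AC50; tetraoctylammonium bromide served as positive control.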

[15] = Cell Viability - LYMP1-002 - Assay at 40 hr (AID 994)
Summary of the method: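 Cytotoxicity was read as loss of cellular ATP (CellTiter-Glo luminescence) after 40 hr compound exposure at 37 C of 2500 LYMP1-002 lymphoblastoid cells per well. Concentration-response data were fitted with the standard Hill equation to give AC50.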

[16] = qHTS Assay for Identification of Small Molecule Inducers of Hypoxia Response (AID 2120; active = well fitted curve in the direction sought with a large enough effect in the signal ratio, with a control signal flat, not every such curve was filed as active; the % refers to the signal ratio; note: 0% is about no effect)
Summary of the method: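 Reporter induction read as the CCF4 blue/green (460nm/530nm) emission ratio after 2.5 h dye loading at room temperature. ME-180 HRE-beta-lactamase cells received titrated compounds for 17 h at 37 degrees Celsius; AC50 values derived.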

[17] = biological target: Estrogen receptor (Homo sapiens) (UniProt P03372); assay: qHTS assay for small molecule antagonists of estrogen receptor alpha signaling (AID 588513; active = well fitted curve in the direction sought with a large enough effect in the signal ratio, with a control signal flat, not every such curve was filed as active; the % refers to the signal ratio; note: % is set by controls: 0 for no effect and ±100 for the full control effect)
Chain of Estrogen receptor (Homo sapiens) (P03372 whole entry, looked up): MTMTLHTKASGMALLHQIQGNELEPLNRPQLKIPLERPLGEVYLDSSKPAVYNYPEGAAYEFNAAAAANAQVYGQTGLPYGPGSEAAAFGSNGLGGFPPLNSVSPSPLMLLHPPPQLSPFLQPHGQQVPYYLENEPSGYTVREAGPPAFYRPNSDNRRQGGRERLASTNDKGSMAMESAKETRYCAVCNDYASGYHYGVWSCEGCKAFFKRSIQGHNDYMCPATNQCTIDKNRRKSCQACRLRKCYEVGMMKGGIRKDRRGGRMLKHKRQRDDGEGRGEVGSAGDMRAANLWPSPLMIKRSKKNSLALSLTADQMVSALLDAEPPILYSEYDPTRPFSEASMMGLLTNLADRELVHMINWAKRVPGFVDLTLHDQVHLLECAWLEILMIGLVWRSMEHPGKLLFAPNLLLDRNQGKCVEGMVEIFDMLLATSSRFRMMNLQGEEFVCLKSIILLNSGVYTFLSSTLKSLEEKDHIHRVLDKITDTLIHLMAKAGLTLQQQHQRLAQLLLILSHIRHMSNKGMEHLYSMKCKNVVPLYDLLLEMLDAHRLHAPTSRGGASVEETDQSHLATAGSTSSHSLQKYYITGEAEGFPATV
Summary of the method: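 ER-alpha-UAS-bla GripTite HEK 293 cells in medium with 2% charcoal/dextran-treated FBS were preincubated 4 h at 37 C, dosed with compound (1:2 titration), stimulated with 0.5nM 17-beta-estradiol for 18 h, then read by CCF4 beta-lactamase fluorescence.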

[18] = biological target: Glucocorticoid receptor (Homo sapiens) (UniProt P04150); assay: qHTS assay for small molecule agonists of glucocorticoid receptor signaling (AID 588532; active = well fitted curve in the direction sought with a large enough effect in the signal ratio, with a control signal flat; the % refers to the signal ratio;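 note: 100% = dexamethasone at 0.1 µM and 0% = DMSO only wells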); conditions: HeLa MMTV-bla, beta-lactamase ratio, agonist, 18 h; stronger effect = higher value; percent of dexamethasone control, DMSO zero
Chain of Glucocorticoid receptor (Homo sapiens) (P04150 whole entry, looked up): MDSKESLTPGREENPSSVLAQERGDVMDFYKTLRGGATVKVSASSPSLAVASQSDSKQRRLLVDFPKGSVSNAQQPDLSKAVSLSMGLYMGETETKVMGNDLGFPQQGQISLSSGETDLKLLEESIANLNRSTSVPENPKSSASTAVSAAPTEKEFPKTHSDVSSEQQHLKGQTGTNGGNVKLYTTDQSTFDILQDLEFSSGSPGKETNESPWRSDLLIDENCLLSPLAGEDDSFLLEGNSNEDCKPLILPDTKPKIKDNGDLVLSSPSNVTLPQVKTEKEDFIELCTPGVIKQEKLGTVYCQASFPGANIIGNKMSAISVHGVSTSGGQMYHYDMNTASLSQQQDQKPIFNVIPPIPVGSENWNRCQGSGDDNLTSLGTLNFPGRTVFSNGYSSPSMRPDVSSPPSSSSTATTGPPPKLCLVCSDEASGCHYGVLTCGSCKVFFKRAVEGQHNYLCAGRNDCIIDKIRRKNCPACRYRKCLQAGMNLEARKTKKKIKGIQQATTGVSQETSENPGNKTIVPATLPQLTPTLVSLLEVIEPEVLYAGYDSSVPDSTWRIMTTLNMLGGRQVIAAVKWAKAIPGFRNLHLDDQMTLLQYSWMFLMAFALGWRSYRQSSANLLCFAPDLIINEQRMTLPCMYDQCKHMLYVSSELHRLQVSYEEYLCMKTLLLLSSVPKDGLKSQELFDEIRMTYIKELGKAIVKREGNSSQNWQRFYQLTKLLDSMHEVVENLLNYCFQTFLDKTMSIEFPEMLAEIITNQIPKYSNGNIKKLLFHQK
Summary of the method: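 Titration series, up to 92 uM, applied to GRE-bla HeLa cells for 18 h at 37 C. Detection by CCF4 FRET substrate after 2 h at RT.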

[19] = biological target: Glucocorticoid receptor (Homo sapiens) (UniProt P04150); assay: qHTS assay for small molecule antagonists of glucocorticoid receptor signaling (AID 588533; active = well fitted inhibition curve with a large enough effect in the signal ratio, with a control signal flat, not every such curve was filed as active; the % refers to the signal ratio;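 note: cells stimulated with 2 nM dexamethasone as agonist; % is set by controls: 0 for no effect and ±100 for the full control effect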)
Summary of the method: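 Antagonist-mode qHTS: compound titrations added to GRE-bla HeLa cells, then dexamethasone 2 nM final; 18 h, 37 C. CCF4 FRET fluorescence normalized to dexamethasone and DMSO; IC50 from Hill fit.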

[20] = qHTS assay for small molecule antagonists of peroxisome proliferator-activated receptor delta signaling (AID 588535; active = well fitted inhibition curve with a large enough effect in the signal ratio, with a control signal flat, not every such curve was filed as active; the % refers to the signal ratio;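 for max response: cells co-treated with a PPAR-delta agonist as stimulator during compound exposure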); conditions: HEK293T PPARd-UAS-bla, beta-lactamase FRET ratio, 18 h; 460 nm channel
Summary of the method: (§1)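 Inhibition of PPAR-delta response element-driven beta-lactamase expression is measured in HEK293T cells exposed to a compound titration series for 18 hrs at 37 C. Half-maximal inhibition comes from Hill equation fitting.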

[21] = biological target: Peroxisome proliferator-activated receptor delta (Homo sapiens) (UniProt Q03181); assay: as above
Chain of Peroxisome proliferator-activated receptor delta (Homo sapiens) (Q03181 whole entry, looked up): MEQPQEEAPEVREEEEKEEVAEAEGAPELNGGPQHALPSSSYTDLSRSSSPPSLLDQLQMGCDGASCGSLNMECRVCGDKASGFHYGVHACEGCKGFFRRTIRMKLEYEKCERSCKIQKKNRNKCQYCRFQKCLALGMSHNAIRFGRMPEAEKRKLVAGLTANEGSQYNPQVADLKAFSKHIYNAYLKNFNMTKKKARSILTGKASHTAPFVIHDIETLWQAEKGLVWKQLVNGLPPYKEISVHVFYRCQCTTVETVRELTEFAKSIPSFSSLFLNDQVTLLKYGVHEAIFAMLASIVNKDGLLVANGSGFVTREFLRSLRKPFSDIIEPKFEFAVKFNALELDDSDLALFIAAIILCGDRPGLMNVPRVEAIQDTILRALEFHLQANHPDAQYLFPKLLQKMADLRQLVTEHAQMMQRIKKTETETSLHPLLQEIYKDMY
Summary of the method: as §1

[22] = biological target: Vitamin D3 receptor (Homo sapiens) (UniProt P11473); assay: qHTS assay for small molecule antagonists of vitamin D receptor signaling (AID 588541; calls by dose curve;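 note: receptor activated by calcitriol during compound treatment; series mostly up to about 77 µM; % is set by controls: 0 for no effect and ±100 for the full control effect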)
Chain of Vitamin D3 receptor (Homo sapiens) (P11473 whole entry, looked up): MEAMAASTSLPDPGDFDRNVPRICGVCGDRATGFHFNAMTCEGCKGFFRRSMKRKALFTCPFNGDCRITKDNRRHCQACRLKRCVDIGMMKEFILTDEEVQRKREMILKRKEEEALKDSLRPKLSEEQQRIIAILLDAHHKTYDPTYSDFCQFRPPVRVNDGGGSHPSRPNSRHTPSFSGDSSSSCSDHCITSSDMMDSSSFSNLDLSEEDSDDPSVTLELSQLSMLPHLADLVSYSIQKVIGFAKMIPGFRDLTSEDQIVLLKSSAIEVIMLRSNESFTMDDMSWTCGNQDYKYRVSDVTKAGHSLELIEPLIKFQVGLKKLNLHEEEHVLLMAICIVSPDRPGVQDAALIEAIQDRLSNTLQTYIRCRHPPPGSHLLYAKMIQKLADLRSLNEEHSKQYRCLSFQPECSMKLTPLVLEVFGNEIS
Summary of the method: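 VDR-UAS-bla HEK293T cells (2000/well, 2% charcoal-stripped FBS) were treated with titrated compounds plus 1-alpha,25-dihydroxyvitamin D3 (50 nM or 3 nM final) for 16 h at 37 C. CCF4 beta-lactamase fluorescence was read; Hill fits gave IC50.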

[23] = biological target: Vitamin D3 receptor (Homo sapiens) (UniProt P11473); assay: qHTS assay for small molecule agonists of vitamin D receptor signaling (AID 588543; calls by dose curve;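 note: 0% = DMSO basal and 100% = reference agonist control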)
Summary of the method: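 GeneBLAzer VDR-UAS-bla HEK293T cells in 2% charcoal-stripped FBS medium were dosed with compound titrations for 16 h at 37 °C; CCF4 β-lactamase readout (405 nm ex, 460/530 nm em). EC50 and efficacy from Hill fits, normalized to 50 nM calcitriol (100%) and DMSO (0%).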

CC12CCC(CC1=O)C2(C)C (stereo not drawn)
-33.5% and 11.1%: max response [20]
inactive: Potency [1] | Potency [2] | Potency [3] | Potency [4] | Potency [5] | Potency [6] | Potency [7] | Potency [8] | Potency [9] | Potency [10] | Potency [11] | Potency [12] | Potency [13] | Potency [14] | Potency [15] | outcome [16] | Potency [17] | activation [18] -1.08% and -9.03% | Potency [19] | Potency [21] | outcome [22] | outcome [23]
